# Test results from PubChem BioAssay (EPA / NIEHS).
# Calls of active or inactive are those of the source. Rule for the calls: active = hit-call score of the fitted dose curve at least 0.9, where 1 is the maximum; inactive = score below 0.9.
# What was measured:
# Details in all cases: mRNA level, 48 h; actives raise or lower the signal
# CYP2E1 (gene 1571) = test: LTEA_HepaRG_CYP2E1: Life Technologies and Expression Analysis (LTEA) Assay for CYP2E1 using HepaRG (AID 2283485)
# Outline: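 HepaRG cells in serum-free induction medium exposed 48 h to test chemicals, 8 half-log concentrations up to 100 uM in 0.5% DMSO, duplicate. CYP2E1 mRNA by qRT-PCR, normalized to ACTB, GAPDH, POLR2A; bidirectional fit versus DMSO.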
# CYP4A11 (gene 1579) = test: LTEA_HepaRG_CYP4A11: Life Technologies and Expression Analysis (LTEA) Assay for CYP4A11 using HepaRG (AID 2283486)
# Outline: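 Differentiated HepaRG cells, 48 h after plating, exposed in duplicate for 48 h to 8 half-log concentrations up to 100 uM in 0.5% DMSO in serum-free induction medium. CYP4A11 mRNA measured by TaqMan qRT-PCR, normalized to ACTB, GAPDH and POLR2A.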
# [1] = read-out: Cytochrome P450 3A4 (Homo sapiens) (UniProt P08684); test: LTEA_HepaRG_CYP3A4: Life Technologies and Expression Analysis (LTEA) Assay for CYP3A4 using HepaRG (AID 2283487)
# Outline: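 CYP3A4 transcript measured by TaqMan qRT-PCR and normalized to three housekeeping genes after 48 h chemical exposure of human HepaRG cells. Top concentration 100 uM, half-log steps, 0.5% DMSO vehicle; gain or loss fitted against DMSO baseline.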
# [2] = read-out: DNA damage-inducible transcript 3 (DDIT3), DDIT3 (gene 1649); test: LTEA_HepaRG_DDIT3: Life Technologies and Expression Analysis (LTEA) Assay for DNA damage-inducible transcript 3 (DDIT3) using HepaRG (AID 2283488)
# Outline: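 Differentiated human HepaRG cells in serum-free induction medium were exposed in duplicate for 48 h to 8 concentrations (top 100 uM, half-log steps, 0.5% DMSO). DDIT3 mRNA measured by TaqMan qRT-PCR, normalized to ACTB/GAPDH/POLR2A; bidirectional fit versus DMSO.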
# [3] = read-out: Pro-epidermal growth factor (Homo sapiens) (UniProt P01133); test: LTEA_HepaRG_EGF: Life Technologies and Expression Analysis (LTEA) Assay for Epidermal growth factor (EGF) using HepaRG (AID 2283489)
# Outline: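 HepaRG cells (~100,000/well, 48 h pre-culture) exposed in duplicate for 48 h in serum-free induction medium to 8 half-log concentrations up to 100 uM in 0.5% DMSO. EGF mRNA by qRT-PCR, normalized to ACTB/GAPDH/POLR2A; bidirectional fit versus DMSO.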
# [4] = read-out: Early growth response protein 1 (EGR1) transcription factor, EGR1 (gene 1958); test: LTEA_HepaRG_EGR1: Life Technologies and Expression Analysis (LTEA) Assay for Early growth response protein 1 (EGR1) transcription factor using HepaRG (AID 2283490)
# Outline: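 Differentiated HepaRG cells in serum-free induction medium exposed 48 hours, duplicate, to 8 half-log concentrations up to 100 uM in 0.5% DMSO. EGR1 mRNA measured by TaqMan qRT-PCR, normalized to ACTB, GAPDH, POLR2A; bidirectional fit versus DMSO.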
# [5] = read-out: Ezrin (EZR), EZR (gene 7430); test: LTEA_HepaRG_EZR: Life Technologies and Expression Analysis (LTEA) Assay for Ezrin (EZR) using HepaRG (AID 2283491)
# Outline: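 HepaRG, 48 h chemical exposure, 8-pt half-log series from 100 uM, 0.5% DMSO vehicle, duplicates. Read-out: EZR mRNA by TaqMan qRT-PCR (Fluidigm array), housekeeping-normalized; bidirectional curve fit vs DMSO baseline.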
# [6] = read-out: Cytochrome P450 3A7 (Homo sapiens) (UniProt P24462); test: LTEA_HepaRG_CYP3A7: Life Technologies and Expression Analysis (LTEA) Assay for CYP3A7 using HepaRG (AID 2283492)
# Outline: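 Differentiated HepaRG cells in serum-free induction medium exposed 48 h in duplicate to 8-point half-log series from 100 uM top in 0.5% DMSO. CYP3A7 mRNA by qRT-PCR, normalized to ACTB/GAPDH/POLR2A, bidirectional fit versus DMSO.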
# CYP3A5 (gene 1577) = test: LTEA_HepaRG_CYP3A5: Life Technologies and Expression Analysis (LTEA) Assay for CYP3A5 using HepaRG (AID 2283493)
# Outline: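 Differentiated HepaRG cells in serum-free induction medium were dosed 48 h with test chemicals (8-point half-log series, top 100 uM, 0.5% DMSO, duplicate). CYP3A5 mRNA measured by qRT-PCR, normalized to ACTB, GAPDH, POLR2A; bidirectional fit versus DMSO.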
# [7] = read-out: Fatty Acid-Binding Protein 1 (FABP1), FABP1 (gene 2168); test: LTEA_HepaRG_FABP1: Life Technologies and Expression Analysis (LTEA) Assay for Fatty Acid-Binding Protein 1 (FABP1) using HepaRG (AID 2283494)
# Outline: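 Differentiated human HepaRG cells exposed 48 h in serum-free induction medium to eight half-log concentrations up to 100 uM (0.5% DMSO), duplicate. FABP1 mRNA by qRT-PCR, normalised to ACTB, GAPDH, POLR2A; bidirectional fitting against DMSO.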
# [8] = read-out: Cytochrome P450 4A22 (Homo sapiens) (UniProt Q5TCH4); test: LTEA_HepaRG_CYP4A22: Life Technologies and Expression Analysis (LTEA) Assay for Cytochrome P450 4A22 (CYP4A22) using HepaRG (AID 2283495)
# Outline: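 Differentiated HepaRG cells in serum-free induction medium exposed 48 h in duplicate to eight half-log concentrations up to 100 uM in 0.5% DMSO. CYP4A22 mRNA quantified by TaqMan qRT-PCR, normalized to ACTB, GAPDH and POLR2A; bidirectional fit versus DMSO.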
# [9] = read-out: Cytochrome P450 7A1 (Homo sapiens) (UniProt P22680); test: LTEA_HepaRG_CYP7A1: Life Technologies and Expression Analysis (LTEA) Assay for Cytochrome P450 7A1 (CYP7A1) using HepaRG (AID 2283496)
# Outline: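 Gene expression endpoint in human HepaRG liver cells treated for 48 h with test chemicals (up to 100 uM, 0.5% DMSO). Values come from bidirectional concentration-response fitting versus DMSO.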
# [10] = read-out: Glutathione S-Transferase (GSTA2), GSTA2 (gene 2939); test: LTEA_HepaRG_GSTA2: Life Technologies and Expression Analysis (LTEA) Assay for Glutathione S-Transferase (GSTA2) using HepaRG (AID 2283497)
# Outline: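 Differentiated human HepaRG cells were exposed in duplicate for 48 h in serum-free induction medium, 8 points from 100 uM top in half-log steps, 0.5% DMSO. GSTA2 mRNA was measured by TaqMan qRT-PCR, normalized to ACTB, GAPDH and POLR2A; bidirectional fit versus DMSO.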
# [11] = read-out: Glutamate-cysteine ligase catalytic (GCLC), GCLC (gene 2729); test: LTEA_HepaRG_GCLC: Life Technologies and Expression Analysis (LTEA) Assay for Glutamate-cysteine ligase catalytic (GCLC) using HepaRG (AID 2283498)
# Outline: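 Differentiated HepaRG cells exposed 48 h in serum-free induction medium, eight-point half-log series topping at 100 uM in 0.5% DMSO, duplicates. GCLC mRNA by qRT-PCR normalized to ACTB, GAPDH and POLR2A, fitted bidirectionally versus DMSO.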
# [12] = read-out: growth arrest and DNA damage 45 (GADD45G), GADD45G (gene 10912); test: LTEA_HepaRG_GADD45G: Life Technologies and Expression Analysis (LTEA) Assay for growth arrest and DNA damage 45 (GADD45G) using HepaRG (AID 2283499)
# Outline: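 Differentiated human HepaRG cells, 48 h post-plating, exposed 48 h in serum-free induction medium to 8 half-log concentrations (top 100 uM, 0.5% DMSO) in duplicate. GADD45G mRNA measured by Fluidigm TaqMan qRT-PCR, normalized to ACTB, GAPDH, POLR2A; bidirectional fit versus DMSO.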
# [13] = read-out: Glutamate-cysteine ligase regulatory (GCLM), GCLM (gene 2730); test: LTEA_HepaRG_GCLM: Life Technologies and Expression Analysis (LTEA) Assay for Glutamate-cysteine ligase regulatory (GCLM) using HepaRG (AID 2283500)
# Outline: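 Differentiated human HepaRG cells exposed 48 h in serum-free induction medium to 8-point half-log concentrations (top 100 uM, 0.5% DMSO), in duplicate. GCLM mRNA quantified by qRT-PCR, normalized to ACTB, GAPDH, POLR2A; bidirectional fitting versus DMSO.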
# [14] = read-out: Glutathione S-transferase M3 (GSTM3), GSTM3 (gene 2947); test: LTEA_HepaRG_GSTM3: Life Technologies and Expression Analysis (LTEA) Assay for Glutathione S-transferase M3 (GSTM3) using HepaRG (AID 2283501)
# Outline: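 Differentiated human HepaRG cells were exposed in duplicate for 48 h in serum-free induction medium, 8 points from 100 uM top in half-log steps, 0.5% DMSO. GSTM3 mRNA was measured by TaqMan qRT-PCR, normalized to ACTB, GAPDH and POLR2A; bidirectional fit versus DMSO.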
# [15] = read-out: Heat shock 70 kDa protein 1 (HSPA1A), gene 3303; test: LTEA_HepaRG_HSPA1A: Life Technologies and Expression Analysis (LTEA) Assay for Heat shock 70 kDa protein 1 (HSPA1A) using HepaRG (AID 2283502)
# Outline: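 Differentiated human HepaRG cells in serum-free induction medium were exposed in duplicate for 48 h to eight concentrations (top 100 uM, half-log steps, 0.5% DMSO). HSPA1A mRNA was quantified by qRT-PCR, normalized to ACTB, GAPDH and POLR2A, and fitted bidirectionally against DMSO.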
# [16] = read-out: Hypoxia-inducible factor 1-alpha (Homo sapiens) (UniProt Q16665); test: LTEA_HepaRG_HIF1A: Life Technologies and Expression Analysis (LTEA) Assay for Hypoxia-inducible factor 1 (HIF1A) Trancription factor using HepaRG (AID 2283503)
# Outline: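 HepaRG, 48 h exposure, 8-pt half-log series from 100 uM, 0.5% DMSO vehicle, duplicates. Readout: HIF1A transcript by qRT-PCR (Fluidigm array), housekeeping-normalised. Bidirectional curve fit vs DMSO baseline.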
# [17] = read-out: 3-Hydroxy-3-Methylglutaryl-CoA Synthase 2 (HMGCS2), HMGCS2 (gene 3158); test: LTEA_HepaRG_HMGCS2: Life Technologies and Expression Analysis (LTEA) Assay for 3-Hydroxy-3-Methylglutaryl-CoA Synthase 2 (HMGCS2) using HepaRG (AID 2283504)
# Outline: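 Human HepaRG cells in serum-free induction medium were exposed in duplicate for 48 h to 8-point half-log series from 100 uM top in 0.5% DMSO. HMGCS2 mRNA measured by TaqMan qRT-PCR, normalised to ACTB, GAPDH, POLR2A; bidirectional fit versus DMSO.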
# Chain of Hypoxia-inducible factor 1-alpha (Homo sapiens) (Q16665 whole entry, looked up): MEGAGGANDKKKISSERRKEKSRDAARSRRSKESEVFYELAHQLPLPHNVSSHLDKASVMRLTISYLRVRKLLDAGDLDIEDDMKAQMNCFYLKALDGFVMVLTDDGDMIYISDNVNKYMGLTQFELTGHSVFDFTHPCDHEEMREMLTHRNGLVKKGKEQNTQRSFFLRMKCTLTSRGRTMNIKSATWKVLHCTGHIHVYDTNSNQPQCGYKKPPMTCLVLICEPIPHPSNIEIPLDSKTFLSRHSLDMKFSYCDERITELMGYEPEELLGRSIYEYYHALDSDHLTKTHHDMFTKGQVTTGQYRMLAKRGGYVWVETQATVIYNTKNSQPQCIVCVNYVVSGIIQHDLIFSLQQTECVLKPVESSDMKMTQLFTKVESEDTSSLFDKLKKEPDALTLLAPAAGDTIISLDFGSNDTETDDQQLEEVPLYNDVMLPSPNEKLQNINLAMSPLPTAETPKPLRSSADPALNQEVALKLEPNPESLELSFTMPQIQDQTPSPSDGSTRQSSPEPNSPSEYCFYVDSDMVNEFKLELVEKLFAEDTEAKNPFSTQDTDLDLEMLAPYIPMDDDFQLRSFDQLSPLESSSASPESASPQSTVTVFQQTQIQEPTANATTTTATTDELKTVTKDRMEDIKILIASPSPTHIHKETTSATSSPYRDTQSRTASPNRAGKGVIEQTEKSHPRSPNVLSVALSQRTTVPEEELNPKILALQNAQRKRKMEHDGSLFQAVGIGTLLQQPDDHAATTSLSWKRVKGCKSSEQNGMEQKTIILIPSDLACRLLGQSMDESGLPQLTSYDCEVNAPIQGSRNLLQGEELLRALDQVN
# Chain of Cytochrome P450 3A4 (Homo sapiens) (P08684 whole entry, looked up): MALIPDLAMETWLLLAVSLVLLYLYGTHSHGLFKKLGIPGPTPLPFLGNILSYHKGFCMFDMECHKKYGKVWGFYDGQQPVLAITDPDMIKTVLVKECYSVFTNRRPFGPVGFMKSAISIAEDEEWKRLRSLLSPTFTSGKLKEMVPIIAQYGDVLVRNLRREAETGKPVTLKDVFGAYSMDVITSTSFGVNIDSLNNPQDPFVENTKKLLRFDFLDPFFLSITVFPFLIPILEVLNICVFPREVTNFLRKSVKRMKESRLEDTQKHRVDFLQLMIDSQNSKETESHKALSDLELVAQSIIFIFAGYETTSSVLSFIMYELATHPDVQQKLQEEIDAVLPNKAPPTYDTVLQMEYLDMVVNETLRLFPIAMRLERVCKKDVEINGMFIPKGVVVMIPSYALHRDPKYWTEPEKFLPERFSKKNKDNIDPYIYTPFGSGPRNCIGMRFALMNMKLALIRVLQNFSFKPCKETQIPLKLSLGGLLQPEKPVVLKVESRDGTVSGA
# Chain of Cytochrome P450 3A7 (Homo sapiens) (P24462 whole entry, looked up): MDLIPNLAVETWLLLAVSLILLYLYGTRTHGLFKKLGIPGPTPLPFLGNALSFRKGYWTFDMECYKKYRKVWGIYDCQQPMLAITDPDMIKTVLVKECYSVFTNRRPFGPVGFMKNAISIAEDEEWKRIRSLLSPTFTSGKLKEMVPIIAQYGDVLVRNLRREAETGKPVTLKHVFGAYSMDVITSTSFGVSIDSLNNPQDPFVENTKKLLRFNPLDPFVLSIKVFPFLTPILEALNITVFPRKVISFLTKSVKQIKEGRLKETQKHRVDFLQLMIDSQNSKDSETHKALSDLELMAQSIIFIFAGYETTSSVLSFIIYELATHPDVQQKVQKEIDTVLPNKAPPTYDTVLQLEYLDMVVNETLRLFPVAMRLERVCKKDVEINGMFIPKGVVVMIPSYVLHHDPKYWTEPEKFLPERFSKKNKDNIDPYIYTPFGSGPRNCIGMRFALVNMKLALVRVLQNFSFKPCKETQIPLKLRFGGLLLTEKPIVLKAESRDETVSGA
compound,measurement,setting,value
O=C(O)C(F)(F)C(F)(F)C(F)(F)C(F)(F)C(F)(F)F,outcome,CYP2E1 (gene 1571),inactive
same,AC50,CYP4A11 (gene 1579),50 µM (active)
same,outcome,[1],inactive
same,outcome,[2],inactive
same,outcome,[3],inactive
same,outcome,[4],inactive
same,outcome,[5],inactive
same,outcome,[6],inactive
same,outcome,CYP3A5 (gene 1577),inactive
same,AC50,[7],12 µM (active)
same,AC50,[8],13.3 µM (active)
same,outcome,[9],inactive
same,outcome,[10],inactive
same,outcome,[11],inactive
same,outcome,[12],inactive
same,outcome,[13],inactive
same,outcome,[14],inactive
same,outcome,[15],inactive
same,outcome,[16],inactive
same,AC50,[17],2.41 µM (active)
Clc1ccc(Cl)cc1,outcome,CYP2E1 (gene 1571),inactive
same,outcome,CYP4A11 (gene 1579),inactive
same,outcome,[1],inactive
same,outcome,[2],inactive
same,outcome,[3],inactive
same,outcome,[4],inactive
same,outcome,[5],inactive
same,outcome,[6],inactive
same,outcome,CYP3A5 (gene 1577),inactive
same,outcome,[7],inactive
same,outcome,[8],inactive
same,outcome,[9],inactive
same,outcome,[10],inactive
same,outcome,[11],inactive
same,outcome,[12],inactive
same,outcome,[13],inactive
same,outcome,[14],inactive
same,outcome,[15],inactive
same,outcome,[16],inactive
same,outcome,[17],inactive
CCCCCCCCCC[N+](C)(C)CCCCCCCCCC,AC50,CYP4A11 (gene 1579),26.3 µM (active)
same,AC50,[1],63.1 µM (active)
same,AC50,[2],74 µM (active)
same,outcome,[3],inactive
same,AC50,[4],94.6 µM (active)
same,AC50,[5],80.9 µM (active)
same,outcome,[6],inactive
same,outcome,CYP3A5 (gene 1577),inactive
same,outcome,[7],inactive
same,AC50,[8],25.5 µM (active)
same,outcome,[9],inactive
same,AC50,[10],74.5 µM (active)
same,AC50,[11],83.7 µM (active)
same,AC50,[12],83.7 µM (active)
same,outcome,[13],inactive
same,outcome,[14],inactive
same,outcome,[15],inactive
same,AC50,[16],82.7 µM (active)
same,AC50,[17],77.4 µM (active)
